The record followed here is PubChem BioAssay (NCATS).

For assay [1], the system named is Zika virus NS2B-NS3 protease (unlinked complex). Nature of the assay: Primary screen GU Rhodamine qHTS for Zika virus inhibitors: Unlinked NS2B-NS3 protease assay (AID 1347159). Further: nearly all actives have a fitted effect of over 60% in size. Conditions: Recombinant ZIKV NS2B-NS3 protease, Rhodamine110 substrate fluorescence; series mostly up to 107 µM. The method, boiled down:
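Enzyme 25 nM in Tris-HCl pH 8.0 + 0.01% Tween 20; compounds up to 114 microM, 15 min RT dark; + Rhod110 substrate 1.5 microM; read t0 and 15 min; delta fluorescence → % inhibition → 4-parameter Hill fit.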
For orientation: Quantitative high-throughput screening tests each substance at several concentrations.

Assay [2] deals with Zika virus NS2B-NS3 protease (linked construct). Nature of the assay: Primary screen NINDS Rhodamine qHTS for Zika virus inhibitors (AID 1347160). Further: nearly all actives have a fitted effect of over 55% in size. Conditions: purified NS2B-NS3 protease, Rhodamine110 substrate fluorescence; series mostly up to 57.1 µM. In a few lines: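 Enzyme (25 nM, linked NS2B-NS3) was preincubated 15 min with compound in 10 mM Tris-HCl pH 8.0, 0.01% Tween 20. Rhodamine110 substrate (1.5 microM) was then added and fluorescence read at start and after 15 min.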

Results filed as inconclusive are left out. A number with no mark means an inactive call. Calls of active or inactive are those of the source. The call rests on the fitted dose curve; in most records, active means well fitted inhibition curve with a large enough effect; inconclusive means small, poorly fitted or top-dose-only effect; inactive means no such curve, though single readings can be large or run the other way.
On the % scale 0 is the no-effect control and ±100 the full control effect.

As for `CC(C)/C=C1\NC(=O)C(C(C)C)n2c1nc1c(c2=O)C=CC=CO1` (stereo not drawn), the Potency result in assay [1] and in assay [2] was “inactive” throughout.
With `Cc1ccc(-c2ccc3c(ccc4sc5c(c43)NC[C@@H](C)NC5=O)n2)cn1`, the Potency result in assay [1] and in assay [2] was “inactive” throughout.
For the compound `CC(=O)OC1C(c2ccccc2)CCC(c2ccccc2)C1OC(C)=O` (stereo not drawn), the Potency entry in assay [1] and in assay [2] was “inactive” in each case.
For the compound `COc1cc(C(=O)NC2CCN(C)CC2)ccc1Nc1ncc2c(n1)N(C1CCCC1)CC(F)(F)C(=O)N2C`, the Potency entry in assay [1] and in assay [2] was “inactive” throughout.
On to `C/C=C/C=C/C(O)=C1\C(O)=C(C)C(=O)[C@@]2(C)OC(=O)[C@@](C)(NC(=O)/C=C/C(=O)O)[C@@H]12`, for which the Potency result in assay [1] and in assay [2] was “inactive” in each case.
For `CC1(C)CC[C@]2(C(=O)OC3OC(CO)C(O)C(O)C3O)CC[C@]3(C)C(=CCC4[C@@]5(C)CC[C@H](OC6OC(C(=O)O)C(O)C(OC7OC(CO)C(O)C(O)C7O)C6O)C(C)(C)C5CC[C@]43C)C2C1` (stereo partly drawn), the Potency entry in assay [1] and in assay [2] was “inactive” each time.
On to `COCCOc1ccc(N2CCN(CCn3ncc4c3nc(N)n3nc(-c5ccco5)nc43)CC2)cc1`, for which the Potency entry in assay [1] and in assay [2] was “inactive” in each case.
For the compound `COc1cc(Nc2nc3c(s2)CCCC3c2ccc(F)cc2)ccc1-n1cnc(C)c1` (stereo not drawn), the Potency result in assay [1] and in assay [2] was “inactive” throughout.
For the compound `COC(=O)CCSCc1ccc(-c2onc(C)c2NC(=O)OC(C)c2ccccc2Cl)cc1` (stereo not drawn), the Potency result in assay [1] and in assay [2] was “inactive” throughout.
On to `O=C(O[C@H]1[C@@H]2C[C@@H]3OC[C@](O)([C@@H]1Cl)[C@H]2C(O[C@@H]1O[C@H](CO)[C@@H](O)[C@H](O)[C@H]1O)O3)c1ccc(O)c(O)c1` (stereo partly drawn), for which the Potency entry in assay [1] and in assay [2] was “inactive” in each case.
Take `Cc1c[nH]c2nccc(Oc3c(F)cc(Nc4cc(Cl)nc(N)n4)cc3F)c12`: the Potency result in assay [1] and in assay [2] was “inactive” each time.
`CNC(C)C(=O)NC(C(=O)N1CCCC1c1nc(C(=O)c2ccc(F)cc2)cs1)C1CCCCC1` (stereo not drawn): the Potency entry in assay [1] and in assay [2] was “inactive” in each case.
Consider `Oc1ccc2nc(CN3CCC(Cc4ccccc4F)CC3)[nH]c2c1`, for which the Potency entry in assay [1] and in assay [2] was “inactive” each time.
With `Cc1c(NC(=O)c2cc(C(N)=O)nc3cc(F)ccc23)c(C(F)(F)F)nn1Cc1ccc(C#N)cc1`, the Potency entry in assay [1] and in assay [2] was “inactive” in each case.
Consider `COc1c2c(c(C)c3c1C(=O)OC3)O[C@@]1(C)CC(O)C(C(C)(C)O)[C@](C)(CCC(=O)O)[C@H]1C2` (stereo partly drawn), for which the Potency result in assay [1] and in assay [2] was “inactive” throughout.
For `C[C@@H]1O[C@@H](OC[C@H]2O[C@@H](Oc3cc(O)cc4c3C(=O)C(O)(Cc3ccc(O)cc3)O4)[C@H](O)[C@@H](O)[C@@H]2O)[C@H](O)[C@H](O)[C@H]1O` (stereo partly drawn), the Potency entry in assay [1] and in assay [2] was “inactive” each time.
Take `CCN(CC)Cc1ccc(C(=O)N(CCc2ccccc2OC)[C@@H]2CCNC2)cc1`: the Potency result in assay [1] and in assay [2] was “inactive” each time.
On to `COc1cccc(-c2cc(NCc3ccc4c(c3)OCO4)nc(N)n2)c1`, for which the Potency entry in assay [1] and in assay [2] was “inactive” throughout.
Regarding `C=C1C(=O)O[C@@H]2[C@H]1CCC(C)=C1CCC(=O)O[C@]12C`, the Potency result in assay [1] and in assay [2] was “inactive” in each case.
In the case of `CCO[C@@H]1OC(=O)C[C@@H]1NC(=O)[C@@H]1CCCN1C(=O)[C@@H](NC(=O)c1ccc(N)c(Cl)c1)C(C)(C)C`, the Potency entry in assay [1] and in assay [2] was “inactive” in each case.
Turning to `CC(C)c1cc(C(=O)N2CC[C@@H](NC(=O)C3CC3)C2)n[nH]1`, the Potency entry in assay [1] and in assay [2] was “inactive” each time.
Turning to `COC(=O)C12CCC(C)C(C)C1C1=CCC3C4(C)CCC(OC(C)=O)C(C)(C)C4CCC3(C)C1(C)CC2` (stereo not drawn), the Potency result in assay [1] and in assay [2] was “inactive” throughout.
Turning to `COc1ccc(-c2c(-c3cc(C(=O)O)ccn3)ncn2C)cc1`, the Potency result in assay [1] and in assay [2] was “inactive” throughout.
Take `CCOc1ccc2nc(SCCN3CCOCC3)[nH]c2c1`: the Potency entry in assay [1] and in assay [2] was “inactive” throughout.
For the compound `CC1(O)CCCC2(C)C1CCC13CC(CO)C(CCC12)C3` (stereo not drawn), the Potency entry in assay [1] and in assay [2] was “inactive” each time.
Turning to `CC(=O)O[C@@H]1[C@H](O[C@@H]2O[C@@H](CO)[C@H](O)[C@H]2O)[C@@H](O[C@@H]2O[C@@H](C)[C@H](O[C@@H]3OC[C@@H](O)[C@H](O)[C@H]3O)[C@@H](O)[C@H]2O)[C@H](OC(=O)[C@]23CCC(C)(C)C[C@H]2C2=CCC4[C@@]5(C)CC[C@H](O[C@@H]6O[C@H](C(=O)O)[C@@H](O)[C@H](O)[C@H]6O[C@@H]6O[C@H](CO)[C@H](O)[C@H](O)[C@H]6O)[C@@](C)(C=O)C5CC[C@@]4(C)[C@]2(C)CC3)O[C@@H]1C` (stereo partly drawn), the activity change, negative = inhibition is 10.7% [at 19.1 µM] in assay [1] and -19.7% [at 10.7 µM] in assay [2].
Turning to `COC(=O)C1=CO[C@@H](O[C@@H]2O[C@H](CO)[C@@H](O)[C@H](O)[C@H]2O)[C@@H]2[C@@](C)(O)[C@@H](OC(=O)/C=C/c3ccc(O)cc3)C[C@]12O`, the Potency result in assay [1] and in assay [2] was “inactive” throughout.
In the case of `Cn1nnc(-c2ccc(-c3ccc(N4C[C@H](CO)OC4=O)cc3F)cn2)n1`, the Potency entry in assay [1] and in assay [2] was “inactive” in each case.
`C[C@@H]1CCC2C(C)(C)[C@H](O)CC[C@]2(C)[C@@]12Cc1c(O)cc3c(c1O2)CNC3=O` (stereo partly drawn): the Potency entry in assay [1] and in assay [2] was “inactive” throughout.
